Inconclusive results are not listed. Unmarked numbers belong to inactive results. The source made the active and inactive calls. Calls follow the shape of the dose curve; as a rule, active = well fitted cell-killing curve with a large enough effect; inconclusive = small, poorly fitted or top-dose-only effect, or effect the other way; inactive = flat fitted curve, though single readings scatter.
% is scaled to controls: 0 for no effect and ±100 for the full control effect.

The first assay deals with OV90. As to the kind of experiment: Primary qHTS to identify gynecologic anti-cancer compounds using libraries of approved drugs and bioactive compounds (AID 1345084). Also: nearly all actives have a fitted effect of over 55% in size. The note with it: Gynecologic cancer cell panel viability, ATPlite luminescence, 48 h; series mostly up to 57.5 µM; activity change, negative = cytotoxicity: at the top concentration. The gist of the method:
(§1)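 Measured: luminescence after ATPlite addition (15 min, RT). Exposure: 48 h, 37 C, 5% CO2.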
For `COc1cccc([C@@]2(O)CCCC[C@@H]2CN(C)C)c1`, the “activity change, negative = cytotoxicity” value is 1.47%.

Take `C#C[C@]1(O)CC[C@H]2[C@@H]3CCC4=CC(=O)CC[C@]4(C)[C@H]3CC[C@@]21C`: the “activity change, negative = cytotoxicity” value was 8.43%.

On to `COP(=S)(OC)Oc1ccc(S(=O)(=O)N(C)C)cc1`, for which the “activity change, negative = cytotoxicity” value is -2.13%.

As to `C[N+]1(CCF)[C@@H]2CC[C@H]1CC(OC(=O)C(O)(c1ccccc1)c1ccccc1)C2` (stereo partly drawn), the “activity change, negative = cytotoxicity” value is 4.53%.

For the molecule `Nc1ccccc1`, the “activity change, negative = cytotoxicity” value is 9.46%.

Regarding `CN1C(=O)NC(=O)C(C)(C2=CCCCC2)C1=O` (stereo not drawn), the “activity change, negative = cytotoxicity” value is 3.87%.

On to `CCC1(CC)C(=O)C=CNC1=O`, for which the “activity change, negative = cytotoxicity” value is -16%.

For `O=c1oc2ccccc2c(O)c1Cc1c(O)c2ccccc2oc1=O`, the “activity change, negative = cytotoxicity” value was -2.34%.

With `COC(=O)[C@@H](N)CCCN/C(N)=N/[N+](=O)[O-]`, the “activity change, negative = cytotoxicity” value is 0.635%.

For `Cc1ncsc1CCCl`, the “activity change, negative = cytotoxicity” value is -1.78%.

Take `COC(=O)C(Cl)C(=O)OC`: the “activity change, negative = cytotoxicity” value was 1.56%.

As to `CN(C)CCc1c[nH]c2cccc(OP(=O)(O)O)c12`, the “activity change, negative = cytotoxicity” value was 2.14% [at 116 µM].

Regarding `O=[N+]([O-])O[C@H]1CO[C@H]2[C@@H]1OC[C@H]2O[N+](=O)[O-]`, the “activity change, negative = cytotoxicity” value was -3.56%.

For `CC(C)NC(C)C`, the “activity change, negative = cytotoxicity” value is -2.09%.

Turning to `O=C1OC(c2ccc(O)c(S(=O)(=O)O)c2)(c2ccc(O)c(S(=O)(=O)O)c2)c2c(Br)c(Br)c(Br)c(Br)c21`, the “activity change, negative = cytotoxicity” value was 5.09%.

Turning to `CCC1(c2ccccc2)C(=O)N(COC)C(=O)N(COC)C1=O`, the “activity change, negative = cytotoxicity” value was -12.7%.

As for `CCOC(=O)CC(SP(=S)(OC)OC)C(=O)OCC` (stereo not drawn), the Potency result was “inactive”.

With `CC(=O)OCC1=C(C(=O)O)N2C(=O)[C@@H](N)[C@H]2SC1`, the Potency entry is “inactive”.

For the molecule `CC1(C)C(C=C(Cl)Cl)C1C(=O)OC(C#N)c1cccc(Oc2ccccc2)c1` (stereo not drawn), the “activity change, negative = cytotoxicity” value is 4.66%.

For the molecule `O=C(N/N=C/c1ccc([N+](=O)[O-])o1)c1cc([N+](=O)[O-])cc([N+](=O)[O-])c1O`, the “activity change, negative = cytotoxicity” value is 19.3%.

For `CC(=O)NC1CCSC1=O` (stereo not drawn), the “activity change, negative = cytotoxicity” value is 0.368%.

Regarding `CCCCCCC(=O)CCCCCC/C=C/C[C@@H](O)[C@H](O)[C@@](N)(CO)C(=O)O`, the “activity change, negative = cytotoxicity” value was 13.2% [at 25.3 µM].

`CC(C)c1cccc(C(C)C)c1O`: the “activity change, negative = cytotoxicity” value was -17%.

As for `COP(=S)(OC)Oc1cc(Cl)c(Cl)cc1Cl`, the “activity change, negative = cytotoxicity” value is 4.03%.

Turning to `O=c1[nH]oc2c1CCNC2`, the “activity change, negative = cytotoxicity” value is -4.34%.

For `NCCc1ccc(O)cc1`, the “activity change, negative = cytotoxicity” value is -12.3%.

Take `O=C1c2ccccc2C(=O)C1C(=O)C(c1ccccc1)c1ccccc1`: the “activity change, negative = cytotoxicity” value is -9.93%.

In the case of `NC1=NC(=O)C(c2ccccc2)O1` (stereo not drawn), the “activity change, negative = cytotoxicity” value is 1.61%.

As for `C[C@@H](N)[C@@H](O)c1ccccc1`, the “activity change, negative = cytotoxicity” value was 4.03%.

For the molecule `c1ccc2c(c1)sc1ccccc12`, the “activity change, negative = cytotoxicity” value was -5.35%.

Take `CN1CC[C@]23c4c5ccc(O)c4O[C@H]2[C@@H](O)CC[C@H]3[C@H]1C5`: the “activity change, negative = cytotoxicity” value was 5.55% [at 116 µM].

Consider `c1ccc(CN2CCNCC2)cc1`, for which the “activity change, negative = cytotoxicity” value is 12.9% [at 222 µM].

Take `CCC(C)(C)c1ccc(O)cc1`: the “activity change, negative = cytotoxicity” value was -2.62%.

As to `CNC(C)(C)Cc1ccccc1`, the “activity change, negative = cytotoxicity” value was 0.672%.

In a further assay the test system is PA-1. The assay is described as above. Conditions: Gynecologic cancer cell panel viability, ATPlite luminescence, 48 h; series mostly up to 57.5 µM; activity change, negative = cytotoxicity: at the top concentration. The gist of the method: as §1
On the technique in general: Cellular ATP, detected with luciferase, serves as a proxy for viable cell number.
`COc1cccc([C@@]2(O)CCCC[C@@H]2CN(C)C)c1`: the “activity change, negative = cytotoxicity” value is -7.18%.

As for `C#C[C@]1(O)CC[C@H]2[C@@H]3CCC4=CC(=O)CC[C@]4(C)[C@H]3CC[C@@]21C`, the “activity change, negative = cytotoxicity” value was 5.93%.

For the molecule `COP(=S)(OC)Oc1ccc(S(=O)(=O)N(C)C)cc1`, the “activity change, negative = cytotoxicity” value was -0.749%.

As for `C[N+]1(CCF)[C@@H]2CC[C@H]1CC(OC(=O)C(O)(c1ccccc1)c1ccccc1)C2` (stereo partly drawn), the “activity change, negative = cytotoxicity” value is 9.97%.

For `Nc1ccccc1`, the “activity change, negative = cytotoxicity” value was 0.715%.

For the molecule `CN1C(=O)NC(=O)C(C)(C2=CCCCC2)C1=O` (stereo not drawn), the “activity change, negative = cytotoxicity” value is 9.26%.

As for `CCC1(CC)C(=O)C=CNC1=O`, the “activity change, negative = cytotoxicity” value is -0.516%.

For `O=c1oc2ccccc2c(O)c1Cc1c(O)c2ccccc2oc1=O`, the “activity change, negative = cytotoxicity” value was -5.52%.

In the case of `COC(=O)[C@@H](N)CCCN/C(N)=N/[N+](=O)[O-]`, the “activity change, negative = cytotoxicity” value was 14.7%.

Consider `Cc1ncsc1CCCl`, for which the “activity change, negative = cytotoxicity” value was 24.1%.

With `COC(=O)C(Cl)C(=O)OC`, the “activity change, negative = cytotoxicity” value was -4.06%.

In the case of `CN(C)CCc1c[nH]c2cccc(OP(=O)(O)O)c12`, the “activity change, negative = cytotoxicity” value was -24% [at 116 µM].

Consider `O=[N+]([O-])O[C@H]1CO[C@H]2[C@@H]1OC[C@H]2O[N+](=O)[O-]`, for which the “activity change, negative = cytotoxicity” value was 11.6%.

`CC(C)NC(C)C`: the “activity change, negative = cytotoxicity” value is 1.97%.

In the case of `O=C1OC(c2ccc(O)c(S(=O)(=O)O)c2)(c2ccc(O)c(S(=O)(=O)O)c2)c2c(Br)c(Br)c(Br)c(Br)c21`, the “activity change, negative = cytotoxicity” value is 32.4%.

As to `CCC1(c2ccccc2)C(=O)N(COC)C(=O)N(COC)C1=O`, the “activity change, negative = cytotoxicity” value was -3.03%.

For `CCOC(=O)CC(SP(=S)(OC)OC)C(=O)OCC` (stereo not drawn), the Potency result is “inactive”.

With `CC(=O)OCC1=C(C(=O)O)N2C(=O)[C@@H](N)[C@H]2SC1`, the Potency result was “inactive”.

For `CC1(C)C(C=C(Cl)Cl)C1C(=O)OC(C#N)c1cccc(Oc2ccccc2)c1` (stereo not drawn), the “activity change, negative = cytotoxicity” value is -3.5%.

`O=C(N/N=C/c1ccc([N+](=O)[O-])o1)c1cc([N+](=O)[O-])cc([N+](=O)[O-])c1O`: the “activity change, negative = cytotoxicity” value was 12.2%.

Take `CC(=O)NC1CCSC1=O` (stereo not drawn): the “activity change, negative = cytotoxicity” value is 10.9%.

Turning to `CCCCCCC(=O)CCCCCC/C=C/C[C@@H](O)[C@H](O)[C@@](N)(CO)C(=O)O`, the “activity change, negative = cytotoxicity” value was 8.96% [at 25.3 µM].

Regarding `CC(C)c1cccc(C(C)C)c1O`, the “activity change, negative = cytotoxicity” value is -0.151%.

For `COP(=S)(OC)Oc1cc(Cl)c(Cl)cc1Cl`, the “activity change, negative = cytotoxicity” value was 16.2%.

Regarding `O=c1[nH]oc2c1CCNC2`, the “activity change, negative = cytotoxicity” value is 2.99%.

`NCCc1ccc(O)cc1`: the “activity change, negative = cytotoxicity” value was -4.13%.

Turning to `O=C1c2ccccc2C(=O)C1C(=O)C(c1ccccc1)c1ccccc1`, the “activity change, negative = cytotoxicity” value was -0.0012%.

In the case of `NC1=NC(=O)C(c2ccccc2)O1` (stereo not drawn), the “activity change, negative = cytotoxicity” value was 7.55%.

`C[C@@H](N)[C@@H](O)c1ccccc1`: the “activity change, negative = cytotoxicity” value was 7.17%.

`c1ccc2c(c1)sc1ccccc12`: the “activity change, negative = cytotoxicity” value is 7.89%.

As for `CN1CC[C@]23c4c5ccc(O)c4O[C@H]2[C@@H](O)CC[C@H]3[C@H]1C5`, the “activity change, negative = cytotoxicity” value is -5.33% [at 116 µM].

In the case of `c1ccc(CN2CCNCC2)cc1`, the “activity change, negative = cytotoxicity” value is 23.7% [at 222 µM].

Turning to `CCC(C)(C)c1ccc(O)cc1`, the “activity change, negative = cytotoxicity” value is 22.2%.

For `CNC(C)(C)Cc1ccccc1`, the “activity change, negative = cytotoxicity” value was 12.7%.
